Assay results published in PubChem BioAssay.
Calls of active or inactive are those of the source.

Assays:
[1] = small molecules captured by biotinylated probe aFSTL3 – biochemical, small-molecule microarray, fluorescence 635/667, stem cell growth factor project, primary screen (AID 1064); conditions: higher = more signal;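 note: measures binding of the biotinylated anti-FSTL3 antibody to printed compounds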
[2] = binders from COS7 lysate, DM2A8 probe, primary screen, torsin A project, cell lysate, small-molecule microarray, fluorescence 635/667 (AID 1065); conditions: higher = more signal, COS7 lysate expressing mutant human TOR1A
[3] = small molecules captured by biotinylated probe aFGF2 – biochemical, small-molecule microarray, fluorescence 635/667, stem cell growth factor project, primary screen (AID 1067); conditions: higher = more signal;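 note: measures binding of biotinylated aFGF2 protein to printed compounds on slides; z-score merges feature fluorescence and signal-to-noise across triplicate slides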
[4] = small molecules captured by biotinylated probe aFGF10 – biochemical, small-molecule microarray, fluorescence 635/667, stem cell growth factor project, primary screen (AID 1071); conditions: higher = more signal;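 note: score merges 667 nm spot intensity and signal to noise from triplicate slides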
[5] = target: Neurogenic locus notch homolog protein 2 (Homo sapiens) (UniProt Q04721); assay: small molecules binding Notch2 protein – biochemical, small-molecule microarray, 635 nm fluorescence, stem cell growth factors, primary screen (AID 1073); conditions: higher = more signal
[6] = target: Pro-neuregulin-1, membrane-bound isoform (Homo sapiens) (UniProt Q02297); assay: small molecules binding neuregulin-1 protein – biochemical, small-molecule microarray, fluorescence 635/667, psychiatric disease protein project, primary screen (AID 1075); conditions: NRG1 binding, 635 nm fluorescence, higher = more signal;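 note: score combines 667 nm spot fluorescence with signal to noise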
[7] = tested on: Neuregulin-1 EGF-like domain; assay: small molecules binding NRG1 EGF domain – biochemical, small-molecule microarray, 635 nm fluorescence, primary screen (AID 1081); conditions: higher = more signal;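 note: binding of the protein to compounds printed on small-molecule microarray slides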
[8] = FRG1 expression reporter modulators in myotubes – cell-based, C2C12 myotubes, firefly/Renilla luciferase, luminescence, FRG1 inhibition for FSHD, primary screen (AID 1084); conditions: FRG1 promoter luciferase, higher = more signal, called active from +8 up or from −8 down
[9] = small molecules captured by biotinylated probe aFST – biochemical, small-molecule microarray, fluorescence 635/667, stem cell growth factor project, primary screen (AID 1086); conditions: higher = more signal;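 note: score merges 667 nm fluorescence with signal-to-noise of each printed compound spot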
[10] = binders of probe aHhip on microarray, primary screen, stem cell growth factor project, biochemical, small-molecule microarray, fluorescence 635/667 (AID 1087); conditions: higher = more signal;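 note: score merges spot fluorescence at 667nm with spot signal to noise ratio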
[11] = tested on: PRMT1 (protein arginine N-methyltransferase 1); assay: small molecules binding arginine methyltransferase PRMT1 – biochemical, small-molecule microarray, 635 nm fluorescence, primary screen (AID 1088); conditions: higher = more signal;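 note: binding of Prmt1 protein to compounds spotted on small-molecule microarray slides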
[12] = growth effects on S. cerevisiae YJM789 – YJM789 clinical isolate, OD600, 24 h, basal, primary screen (AID 1089); conditions: higher = more signal, called active from +8 up or from −8 down;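 note: growth of clinical yeast isolate S. cerevisiae YJM 789 seeded 1000 cells per well; test concentration not given here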
[13] = S. pombe growth modifiers, basal conditions – strain 972, OD600, 24 h, no modulator, primary screen (AID 1090);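 note: basal condition with compound alone and no growth modifier present; test concentration not given here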; conditions: S. pombe 972 growth, higher = more signal, called active from +8 up or from −8 down
[14] = budding yeast growth modifiers under rapamycin – strain BY4716, OD600, 96 h, primary screen (AID 1091); note: test concentration not given here; conditions: S. cerevisiae BY4716 + rapamycin, higher = more signal, called active from +8 up or from −8 down
[15] = target: Torsin-1A-interacting protein 2 (Homo sapiens) (UniProt Q8NFQ8); assay: small molecules binding lysate-expressed LULL1 – cell lysate, human LULL1 lysate, 635/667 nm fluorescence, primary screen (AID 1092); conditions: small-molecule microarray, hLULL1 lysate binding, 635 nm fluorescence; higher = more signal;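 note: probe is lysate of COS7 cells overexpressing human LULL1; score merges per-feature 667 nm fluorescence with signal-to-noise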
[16] = optical density change of DRC41 E. coli – strain DRC41, OD650, 24 h, E. coli filamentation project, primary screen (AID 1093);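 note: MC1000 strain lacking acrAB efflux and sulA so SOS filamentation is blocked; test concentration not given here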; conditions: E. coli DRC41 growth, higher = more signal, called active from +8 up or from −8 down
[17] = probe aLefty2 binding to arrayed compounds – biochemical, biotinylated probe, 635/667 nm fluorescence, primary screen (AID 1094); conditions: small-molecule microarray, higher = more signal;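 note: score merges spot fluorescence near 667 nm with spot signal-to-noise ratio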
[18] = tested on: Noggin (protein binding on small-molecule microarray); assay: small molecules binding Noggin protein – biochemical, 635/667 nm fluorescence, primary screen (AID 1095); conditions: 635 nm fluorescence, higher = more signal;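 note: score merges 667 nm feature fluorescence with signal to noise over triplicate slides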
[19] = target: Neurogenic locus notch homolog protein 3 (Homo sapiens) (UniProt Q9UM47); assay: small molecules binding NOTCH3 protein – biochemical, 635/667 nm fluorescence, primary screen (AID 1096); conditions: small-molecule microarray, 635 nm fluorescence, higher = more signal
[20] = probe aEGFR binding to arrayed compounds – biochemical, biotinylated probe, 635/667 nm fluorescence, primary screen (AID 1097); conditions: small-molecule microarray, higher = more signal;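 note: probe is a biotinylated anti-EGFR antibody binding compounds printed on slides; score combines fluorescence near 667 nm and signal to noise of each spot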

Chain of Pro-neuregulin-1, membrane-bound isoform (Homo sapiens) (Q02297 whole entry, looked up, the tested form may be a part, canonical isoform): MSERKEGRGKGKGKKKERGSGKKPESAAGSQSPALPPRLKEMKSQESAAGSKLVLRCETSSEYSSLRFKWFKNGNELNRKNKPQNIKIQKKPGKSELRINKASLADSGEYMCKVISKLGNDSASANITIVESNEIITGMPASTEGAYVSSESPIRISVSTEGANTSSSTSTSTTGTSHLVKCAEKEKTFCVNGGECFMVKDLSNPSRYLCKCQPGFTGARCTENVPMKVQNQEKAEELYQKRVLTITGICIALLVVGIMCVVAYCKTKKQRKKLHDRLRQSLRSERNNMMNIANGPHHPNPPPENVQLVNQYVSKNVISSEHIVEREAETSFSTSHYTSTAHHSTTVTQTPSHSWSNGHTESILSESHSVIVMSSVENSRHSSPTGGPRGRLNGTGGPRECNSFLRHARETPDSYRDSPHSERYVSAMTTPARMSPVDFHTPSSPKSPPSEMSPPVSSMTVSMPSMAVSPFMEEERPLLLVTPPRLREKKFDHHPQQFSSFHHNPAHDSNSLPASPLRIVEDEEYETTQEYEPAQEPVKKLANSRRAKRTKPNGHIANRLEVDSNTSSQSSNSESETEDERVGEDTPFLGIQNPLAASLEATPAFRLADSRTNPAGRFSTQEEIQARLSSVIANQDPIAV
Chain of Neurogenic locus notch homolog protein 2 (Homo sapiens) (Q04721 whole entry, looked up, canonical isoform): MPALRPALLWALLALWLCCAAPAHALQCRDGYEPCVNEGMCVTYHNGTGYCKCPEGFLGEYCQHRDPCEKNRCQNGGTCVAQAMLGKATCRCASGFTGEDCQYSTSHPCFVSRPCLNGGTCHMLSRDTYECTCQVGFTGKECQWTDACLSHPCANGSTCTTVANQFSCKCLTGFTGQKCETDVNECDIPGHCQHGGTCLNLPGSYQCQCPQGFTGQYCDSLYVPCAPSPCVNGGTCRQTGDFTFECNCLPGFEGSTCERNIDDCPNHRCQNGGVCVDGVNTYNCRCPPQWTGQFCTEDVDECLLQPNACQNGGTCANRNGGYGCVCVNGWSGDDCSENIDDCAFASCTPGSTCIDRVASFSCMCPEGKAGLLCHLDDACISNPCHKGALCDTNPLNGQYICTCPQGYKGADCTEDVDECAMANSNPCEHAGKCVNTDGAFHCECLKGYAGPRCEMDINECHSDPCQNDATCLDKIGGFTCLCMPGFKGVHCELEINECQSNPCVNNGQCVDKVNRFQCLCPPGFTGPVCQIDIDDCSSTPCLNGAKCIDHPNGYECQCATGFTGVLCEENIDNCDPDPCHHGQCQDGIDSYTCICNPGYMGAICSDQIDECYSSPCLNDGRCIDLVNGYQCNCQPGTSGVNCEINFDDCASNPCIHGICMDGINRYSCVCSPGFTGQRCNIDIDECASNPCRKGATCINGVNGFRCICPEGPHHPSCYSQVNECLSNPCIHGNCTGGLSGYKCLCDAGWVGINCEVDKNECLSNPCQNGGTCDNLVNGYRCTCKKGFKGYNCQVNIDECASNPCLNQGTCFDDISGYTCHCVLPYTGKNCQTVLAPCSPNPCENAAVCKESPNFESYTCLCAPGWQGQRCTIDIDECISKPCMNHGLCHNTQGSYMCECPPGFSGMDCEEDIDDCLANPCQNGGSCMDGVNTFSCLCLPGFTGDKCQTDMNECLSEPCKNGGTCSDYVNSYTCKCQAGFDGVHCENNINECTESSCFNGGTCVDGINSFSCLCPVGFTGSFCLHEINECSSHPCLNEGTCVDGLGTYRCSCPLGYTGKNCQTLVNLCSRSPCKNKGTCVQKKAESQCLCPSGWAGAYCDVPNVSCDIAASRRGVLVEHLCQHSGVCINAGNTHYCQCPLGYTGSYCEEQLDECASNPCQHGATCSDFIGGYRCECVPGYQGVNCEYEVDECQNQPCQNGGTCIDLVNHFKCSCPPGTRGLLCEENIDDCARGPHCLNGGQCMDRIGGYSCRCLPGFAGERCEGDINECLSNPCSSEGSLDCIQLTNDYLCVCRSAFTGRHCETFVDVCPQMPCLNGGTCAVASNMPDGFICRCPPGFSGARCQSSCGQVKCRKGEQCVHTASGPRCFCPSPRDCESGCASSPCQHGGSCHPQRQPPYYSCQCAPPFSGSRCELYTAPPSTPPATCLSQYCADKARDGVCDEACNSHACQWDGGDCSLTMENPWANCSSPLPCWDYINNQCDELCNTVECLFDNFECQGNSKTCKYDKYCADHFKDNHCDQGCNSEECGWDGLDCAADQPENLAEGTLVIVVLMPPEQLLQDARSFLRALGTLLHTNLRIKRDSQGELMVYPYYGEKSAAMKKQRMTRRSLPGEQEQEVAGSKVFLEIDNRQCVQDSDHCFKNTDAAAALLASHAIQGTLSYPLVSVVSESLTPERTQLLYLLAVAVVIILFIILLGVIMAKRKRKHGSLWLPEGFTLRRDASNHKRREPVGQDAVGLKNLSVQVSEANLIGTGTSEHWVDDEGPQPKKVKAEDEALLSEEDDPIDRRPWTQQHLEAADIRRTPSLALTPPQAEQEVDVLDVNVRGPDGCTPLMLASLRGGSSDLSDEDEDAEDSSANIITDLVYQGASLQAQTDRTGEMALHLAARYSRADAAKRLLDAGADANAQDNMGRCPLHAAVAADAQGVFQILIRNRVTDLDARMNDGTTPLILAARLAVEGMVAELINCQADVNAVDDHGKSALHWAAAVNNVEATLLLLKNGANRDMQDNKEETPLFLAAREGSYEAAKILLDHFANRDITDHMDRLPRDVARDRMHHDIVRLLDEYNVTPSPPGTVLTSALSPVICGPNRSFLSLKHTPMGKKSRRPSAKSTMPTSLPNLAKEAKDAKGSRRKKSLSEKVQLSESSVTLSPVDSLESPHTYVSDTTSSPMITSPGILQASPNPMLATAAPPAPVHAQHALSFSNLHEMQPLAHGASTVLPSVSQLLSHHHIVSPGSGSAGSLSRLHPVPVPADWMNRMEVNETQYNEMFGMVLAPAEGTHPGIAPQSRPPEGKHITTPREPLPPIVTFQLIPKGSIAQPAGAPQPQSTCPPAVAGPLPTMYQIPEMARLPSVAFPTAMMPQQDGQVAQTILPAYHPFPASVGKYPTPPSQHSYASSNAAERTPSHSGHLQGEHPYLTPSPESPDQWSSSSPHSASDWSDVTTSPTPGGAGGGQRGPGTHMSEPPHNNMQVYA
Chain of Torsin-1A-interacting protein 2 (Homo sapiens) (Q8NFQ8 whole entry, looked up): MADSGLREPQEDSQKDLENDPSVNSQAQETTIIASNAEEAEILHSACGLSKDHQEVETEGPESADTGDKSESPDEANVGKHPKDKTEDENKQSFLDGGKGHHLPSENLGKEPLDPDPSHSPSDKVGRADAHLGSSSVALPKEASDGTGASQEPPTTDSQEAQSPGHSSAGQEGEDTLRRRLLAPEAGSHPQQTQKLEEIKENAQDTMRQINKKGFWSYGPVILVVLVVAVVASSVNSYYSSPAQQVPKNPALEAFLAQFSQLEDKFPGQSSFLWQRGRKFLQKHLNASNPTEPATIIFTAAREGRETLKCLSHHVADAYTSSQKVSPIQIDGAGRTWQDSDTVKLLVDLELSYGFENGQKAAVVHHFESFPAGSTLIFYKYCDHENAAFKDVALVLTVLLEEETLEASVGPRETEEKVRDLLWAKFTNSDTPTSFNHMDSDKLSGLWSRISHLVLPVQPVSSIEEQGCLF

Row | SMILES | composite z-score [1] | composite z-score [2] | composite z-score [3] | composite z-score [4] | composite z-score [5] | composite z-score [6] | composite z-score [7] | z-score [8] | composite z-score [9] | composite z-score [10] | composite z-score [11] | z-score [12] | z-score [13] | z-score [14] | composite z-score [15] | z-score [16] | composite z-score [17] | composite z-score [18] | composite z-score [19] | composite z-score [20]
1 | O=C(N1CCOCC1)[C@@]1(Cc2ccccc2)COC(c2ccc(OCCCO)cc2)=N1 | 1.06 | 0.615 | 0.0094 | 0.64 | 0.763 | 1.49 | 1.06 | -1.28 (inactive) | 0.48 | 0.264 | 0.88 | -0.731 (inactive) | -5.55 (inactive) | -1.39 (inactive) | 2.95 | 2.88 (inactive) | 0.588 | -0.622 | 0.116 | 0.518
2 | C=C(/C(=C/C[C@@H](OC(C)=O)c1cccc(OCCO)c1)c1cnc2ccccc2c1)C(C)C | -0.121 | 0.197 | -0.0242 | 0.76 | 0.693 | 0.41 | 1.08 | 2 (inactive) | 0.0752 | -0.0645 | 1.55 | 0.0631 (inactive) | -0.396 (inactive) | -0.28 (inactive) | 0.77 | 0.974 (inactive) | -0.207 | 2.09 | 0.801 | -0.139
3 | COCC(=C=CC[C@H](O)c1ccccc1OCCO)C[C@H](O)COCc1ccccc1 | -0.287 | 0.584 | -0.0004 | 1.3 | 0.41 | 1.22 | 0.571 | 0.291 (inactive) | 0.092 | 0.107 | 1.55 | -0.16 (inactive) | -1.15 (inactive) | -0.619 (inactive) | 2.71 | -0.111 (inactive) | -0.0113 | 0.513 | 0.271 | 0.312
4 | CC(C)C[C@@H]1NC(=O)[C@@]23C(=O)N[C@@H](Cc4ccccc4)C2[C@H](C)[C@@]2(C)O[C@H]2C3/C=C/C/C=C\CNC(=O)CNC1=O (stereo not given in full) | -0.351 | 0.0664 | -0.13 | 0.573 | 0.0474 | 0.458 | 0.325 | -0.866 (inactive) | -0.175 | -0.48 | 0.514 | -0.135 (inactive) | -1.1 (inactive) | -0.159 (inactive) | 2.23 | -0.52 (inactive) | 0.0207 | 0.609 | 0.53 | -0.0812
5 | CCN(CC)c1ccc(N2CC=CC34O[C@@H]5C=CCCOC(=O)C5[C@H]3C(=O)N(C(C)CO)[C@@H]4C2=O)cc1 (stereo not given in full) | 0.221 | 0.864 | -0.0627 | -0.227 | -0.371 | 0.415 | 1.36 | 0.725 (inactive) | -0.0426 | -0.34 | 1.05 | -1.01 (inactive) | -1.6 (inactive) | -0.399 (inactive) | 2.11 | -0.42 (inactive) | 0.0815 | 0.524 | 0.61 | -0.0702
6 | CC(C)(C)OC(=O)CC[C@@]1(C(=O)NCCN2CCOCC2)N=C(c2ccc(OCCCO)cc2)O[C@@H]1c1ccccc1CN=[N+]=[N-] | 0.202 | 0.213 | 0.0154 | 0.167 | 0.422 | 1.54 | 0.914 | 5.92 (inactive) | 0.157 | 0.0106 | 1.09 | -0.865 (inactive) | 0.258 (inactive) | -1.3 (inactive) | 2.96 | -1.07 (inactive) | -0.0152 | 0.167 | 0.461 | -0.0479
7 | O=C1C[C@@](C(=O)O)(c2ccc([N+](=O)[O-])cc2)[C@@H](c2ccc(CO)cc2)N1C1CCCCC1 | -0.0207 | 0.748 | 0.137 | 0.687 | 1.46 | 1.63 | 1.21 | -0.118 (inactive) | 0.905 | -0.0645 | 1.54 | 1.24 (inactive) | -1.36 (inactive) | 1.05 (inactive) | 3.12 | 0.397 (inactive) | 0.0909 | 0.333 | 1.15 | -0.0409
8 | CC(=O)NCCCC[C@@H]1NC(=O)[C@H]2C[C@@H](C(=O)NCCCCCCNC(=O)CS)[C@@H](c3cccc(OCCO)c3)N2C1=O | 0.419 | 0.611 | 0.0252 | 0.492 | -0.681 | 0.465 | 1.42 | 0.799 (inactive) | -0.0535 | -0.0618 | 1.56 | 0.828 (inactive) | 0.257 (inactive) | 1.28 (inactive) | 2.65 | -0.488 (inactive) | -0.0187 | 0.153 | 0.846 | -0.123
9 | CC(C)C[C@H]1NC(=O)C([C@@H](C)OCc2ccccc2)NC(=O)[C@@]23C(=O)N[C@@H](Cc4ccccc4)C2[C@H](C)[C@@]2(C)O[C@H]2C3/C=C/C/C=C\CNC1=O (stereo not given in full) | -0.61 | 0.583 | -0.0712 | 0.775 | 0.831 | 1.21 | 1.06 | 2.71 (inactive) | 0.517 | 3.36 | 1.55 | -0.099 (inactive) | -1.21 (inactive) | 0.206 (inactive) | 2.01 | -0.281 (inactive) | 0.039 | 0.697 | 1.1 | 0.138
10 | N#Cc1ccc(C(O)C2C=CC3C(=O)NC(=O)C3N2Nc2ccc(Cl)cc2Cl)cc1 (stereo not given) | -0.0161 | -0.0803 | -0.101 | 0.116 | 1.45 | 1.82 | 0.649 | 1.79 (inactive) | 0.119 | -0.146 | 0.156 | -2.93 (inactive) | -0.615 (inactive) | 0.448 (inactive) | 3.39 | -0.343 (inactive) | 0.103 | -0.185 | 0.559 | -0.0594
